High-throughput results from PubChem BioAssay.
Hits are enriched below; roughly 8% of the tested compounds scored in any of these assays.
KB-3-1 cytotox: KB-3-1 parental cell cytotoxicity; actives 1.4% (n = 400,000); KB-3-1 viability, CellTiter-Glo ATP luminescence, 72 h; Potency, µM (series often up to 46.1 µM), usual class: cytotoxic; AID 1347075; further: on the % scale 0 is the no-effect control and ±100 the full control effect; nearly all actives have a fitted effect of over 60% in size
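Viability of parental KB-3-1 cells, measured by CellTiter-Glo luminescence, followed a 72 h incubation at 37 °C with pinned compounds in phenol-red-free DMEM containing 10% FBS.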
HT1080NT lethal: kills 2HG-producing HT-1080-NT fibrosarcoma cells | HT-1080-NT fibrosarcoma viability, CellTiter-Glo ATP luminescence, 48 h | Potency, µM (highest dose often 46.1 µM), without a hit: at the highest dose activity, negative = less viability, usual class: cytotoxic | actives 1.6% (n = 360,000) | AID 686970;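 further: NT is the 2HG producing partner of a matched IDH1 knockdown line; 0% = DMSO-treated cells and -100% = media-only wells without cells; nearly all actives have a fitted effect of over 55% in size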
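Toxicity toward the 2HG-producing NT line was scored as %Activity, normalised to DMSO and no-cell wells, from CellTiter-Glo luminescence after 48 hours' treatment.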
HT1080 IDH1KD tx: kills HT-1080 cells with IDH1 knockdown; HT-1080 IDH1 knockdown viability, ATP luminescence, 48 h; Potency, µM (top dose mostly 46.1 µM), without a hit: at the top dose activity, negative = toxicity, actives largely listed as cytotoxic; actives 2% (n = 360,000); AID 686971;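 further: 0% = DMSO wells and -100% = cell-free medium wells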
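Cytotoxicity counter-line: IDH1KD HT-1080, 48 h, CellTiter-Glo. Curves classed by r2, magnitude and activity.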
SW480 rerep: DNA re-replication induction in SW480 cells; actives 1.8% (n = 340,000); Potency, µM (titrated, usually from 46.1 µM), for inactives: top-dose re-replication activation, actives largely listed as activators; SW480 DNA re-replication, Hoechst DNA content imaging, 48 h; further: % of control where 0% means no effect; nearly all actives have a fitted effect of over 55% in size
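Quantitative HTS format with DMSO vehicle controls; 48 hr drug incubation at 37 C, then 40 min Hoechst staining and scanning imager measurement at 405 nm excitation.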
KB-V1 MDR tox: kills drug-selected multidrug resistant KB-V1 cells; Potency, µM (doses to about 46.1 µM), usual class: cytotoxic; KB-V1 MDR cells viability, CellTiter-Glo, 72 h; actives 3.4% (n = 400,000); further: on the % scale 0 is the no-effect control and ±100 the full control effect; nearly all actives have a fitted effect of over 60% in size
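Cytotoxicity toward P-gp-expressing KB-V1 cells was determined as loss of CellTiter-Glo luminescence after 72 h at 37 degrees C. Compounds were tested in quantitative HTS format across a concentration range, with curves fitted to normalized data.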
MCF10A rerep: inducers of DNA re-replication in MCF 10A breast cells; MCF 10A DNA re-replication, Hoechst nuclear intensity, 48 h; Potency, µM (highest dose often 46.1 µM), for the others: at the top dose activity, positive = re-replication, hits mostly activators; actives 2.9% (n = 350,000); AID 624296; further: % of control where 0% means no effect; nearly all actives have a fitted effect of over 50% in size
Active calls of the source: *; i = inactive; ? = inconclusive; · = not tested or not shown; ! = not confirmed by another sample. The call rests on the fitted dose curve; in most records, active means well fitted curve in the direction sought with a large enough effect; inconclusive means small, poorly fitted or top-dose-only effect, or another doubt; inactive means no such curve, though single readings can be large; an effect the other way counts as inactive or inconclusive. Potency means the concentration at half of the fitted maximal effect.

SMILES	KB-3-1 cytotox	HT1080NT lethal	HT1080 IDH1KD tx	SW480 rerep	KB-V1 MDR tox	MCF10A rerep
Cc1cc2ccccc2n1CCNC(=O)c1ccccc1	i	1.9%	-1.2%	23.2%	i	?
Cn1c2ccccc2c(=O)c2ccc(F)cc21	i	7.5%	2.5%	16.4µM*	?	?
CSCC[C@H](NC(=O)COc1ccc(Cl)cc1)c1nc2ccccc2[nH]1	i	-7.2%	?	?	?	0.0%
Cc1ccccc1CSCC(=O)Nc1ccccc1F	i	17.4%	8.2%	-5.5%	i	7.4%
COc1ccc(NC(=O)CN2C(=O)NC3(CCCC3)C2=O)c(OC)c1	i	-2.5%	-0.8%	-1.2%	i	-0.4%
Cn1nc(-c2ccc(F)cc2)nc2c(=O)n(C)c(=O)nc1-2	2.91µM*	·	·	·	5.17µM*	·
COc1ccccc1N1CCN(C(=O)COc2cc(C)cc(C)c2)CC1	?	-6.9%	-14.3%	1.0%	?	3.6%
N#CCCN(Cc1cccnc1)S(=O)(=O)c1ccc2ccccc2c1	i	0.8%	1.3%	-3.5%	23.1µM*	-3.3%
Cc1ccc(CNc2nc(NC(C)C)nc3ccsc23)c(C)c1	i	?	?	·	i	·
CC(C)(C)NC(=O)CSc1ncnc2c1nnn2Cc1ccccc1Cl	i	?	?	?	i	14.6µM*
O=C(Nc1ccc(Br)cc1F)C(NS(=O)(=O)c1cccc2nsnc12)c1ccccc1 (configuration not stated)	i	·	·	·	i	·
O=C(c1ccco1)N1CCN(C(=O)c2ccc(COc3ccc4c(c3)CCC4)o2)CC1	i	-2.0%	-15.4%	-1.6%	16.4µM*	3.4%
CC(=O)c1ccc(Oc2cc(-c3ccccc3)nc(-c3ccccc3)n2)cc1	?	20.1%	?	20.6µM*	?	1.3%
Cc1ccc(CNc2nc(NCC3CC3)nc3ccsc23)c(C)c1	i	14.6µM*	16.4µM*	·	?	·
CCc1ccc(-n2cc(-c3ccc(F)cc3)[n+]3c2SCCC3)cc1	9.2µM*	?	?	26.5%	i	25.5%
COc1cccc(C(O)c2nc(-c3cccc(CO)c3)cs2)c1 (configuration not stated)	i	9.1%	-0.2%	·	i	·
Cc1cc(C)nc(NS(=O)(=O)c2ccc(NC(=O)c3cc4c(=O)n5cccc(C)c5nc4n3C)cc2)n1	i	8.1%	7.4%	2.06µM*	?	10.3µM*
Cc1ccc(-n2c(SCc3nc(-c4ccccc4C)no3)nnc2-c2ccncc2)cc1C	i	·	·	·	i	·
Nc1ccc(C(=O)N/N=C/c2cn(Cc3ccccc3)c3ccccc23)cc1	?	-16.8%	?	-2.9%	29.1µM*	-1.2%
CN(C)c1ccc(CNC(=O)C2CCN(c3nnc(-n4cccc4)s3)CC2)cc1	i	·	·	·	i	·
CCOC(=O)c1ccc(NC(=O)COc2ccccc2CNC2CCCC2)cc1	?	23.1µM*	23.1µM*	3.8%	?	4.7%
CC(C)c1ccc(Nc2ncc3c(n2)CCN(C(=O)Nc2ccc(F)c(Cl)c2)C3)cc1	?	?	?	·	18.4µM*	·
CCCCCOC(=O)CSc1nc2sc3c(c2c(=O)n1Cc1ccccc1)CC(C)(CC)OC3 (configuration not stated)	i	·	·	·	i	·
CCCN(c1ccc(OCC)cc1)S(=O)(=O)c1ccc2c(c1)NC(=O)CO2	?	-3.7%	-15.4%	?	1.64µM*	3.5%
Cc1ccc(CNc2oc(-c3ccc(COc4ccc(Cl)cc4)o3)nc2C#N)cc1	i	·	·	·	i	·
SMILES	KB-3-1 cytotox	HT1080NT lethal	HT1080 IDH1KD tx	SW480 rerep	KB-V1 MDR tox	MCF10A rerep
COc1ccc(C)cc1NC(=O)C(Sc1nnc2ccccn12)c1ccccc1 (configuration not stated)	i	-2.6%	-5.8%	-1.7%	3.26µM*	0.0%
Cc1occc(=O)c1OC(=O)Nc1ccc(Cl)c(Cl)c1	?	23.1µM*	?	-9.5%	?	18.4µM*
COCCN(CCOC)Cc1cc(=O)oc2ccccc12	i	11.3%	11.4%	·	i	·
CCOC(=O)c1[nH]c2ccc(F)cc2c1NC(=O)C(C)N1CCc2cc(OC)c(OC)cc2C1 (configuration not stated)	16.4µM*	?	16.4µM*	16.4µM*	?	7.31µM*
Cc1cc(C)cc(NC(=S)/N=C(\N)Nc2nc(C)c3ccccc3n2)c1	?	1.2%	-14.5%	?	18.4µM*	-45.5%
CCOC(=O)N1CCC(N2CCN(S(=O)(=O)c3ccc4ccccc4c3)CC2)CC1	i	-21.5%	-15.4%	7.9%	2.59µM*	0.0%
Nc1cccc[n+]1C(c1ccnc2ccccc12)[n+]1ccccc1N	i	·	·	·	i	·
Cc1ccc(C)c(N2CCN(C(=O)CCS(=O)(=O)c3ccc4c(c3)CC(=O)N4C)CC2)c1	i	·	·	·	i	·
CC1=NN(C(=O)c2ccc(Cl)cc2)C(O)(c2ccccc2)C1 (configuration not stated)	?	-13.1%	-19.4%	?	i	14.6µM*
CC1CN(C(=O)c2cc(S(=O)(=O)N3CCCCC3)ccc2Cl)CC(C)O1 (configuration not stated)	i	11.6%	5.5%	1.5%	20.6µM*	2.2%
CC(C)N(C(=O)CSc1nnc(NC(=O)c2cccs2)s1)C(C)C	i	0.6%	-13.9%	-3.0%	23.1µM*	-0.7%
CCOC(=O)C1CCN(c2ncnc3c2c(-c2ccccc2)cn3-c2ccccc2)CC1	i	-9.6%	-22.0%	?	i	?
Cc1ccc2nc(-c3ccc(NC(=O)C(C)Sc4nncs4)cc3)sc2c1 (configuration not stated)	i	?	-16.7%	?	11.6µM*	?
CCc1nnc2c3ccccc3nc(Nc3cc(C)cc(C)c3)n12	i	·	·	·	i	·
O=C(c1ccccc1)c1ccc(Cn2cc(-c3ccccc3)nn2)cc1	?	-8.8%	-15.3%	0.0%	0.651µM*!	10.1%
Cc1ccc(NC(=O)NCC2CCN(Cc3cccc(Cl)c3)CC2)cc1Cl	?	11.6µM*	-13.5%	-6.0%	?	?
CN(C)c1ccc(/C=C2/CCCc3c2nc2ccccc2c3C(=O)O)cc1	i	·	·	·	i	·
Cc1sc2ncnc(N3CCN(Cc4ccccc4)CC3)c2c1-c1ccc(F)cc1	?	3.6%	5.0%	-0.8%	14.6µM*	-0.5%
